Data taken from ChEMBL document CHEMBL3988442, “University of Dundee, Small-Polar-MMV Screening Library” (2021).
About 13,000 (27%) of roughly 48,000 compounds showed an effect of 50% or more. The list shows a part of the results.

Each compound was assayed on Wolbachia pipientis (assay: Anti-Wolbachia Cell-Based Screen). Conditions: 5 µM.
Type: functional
Set-up: scale not given: in the data most compounds retested in dose-response had high values

Structure (SMILES) | Percent Effect [%]
Cc1nc(C)c(CC(=O)N2C[C@@H](C(=O)O)[C@H](c3ccccc3C)C2)s1 | -4.112
CCSCCC(=O)Nc1ncn(CC(=O)NCc2ccccc2)n1 | 1.311
Cc1cccc(COC[C@H]2CC[C@H]3[C@H](CCN3Cc3ccco3)O2)n1 | 105.2
O=C1CO[C@H]2CN(Cc3ccc(C(F)(F)F)cc3)C[C@H]2N1 | -16.85
CC(=O)N(C)Cc1nn(C)c2c1CN(Cc1ccsc1)C2.O=C(O)C(F)(F)F.O=C(O)C(F)(F)F | -3.994
CCn1ncc(Cn2cc(Cl)c(N)n2)c1C | 0.6319
CC(=O)Nc1ccc(F)c(S(=O)(=O)NC(C)(C)C)c1 | -3.757
COCc1ncn2c1CN(C(=O)Nc1cccc(OC)c1)CC2 | 106.3
Cc1nc(O)cc(C2CCN(C(=O)C(C)Cn3nc(C)nc3C)CC2)n1 (stereo not drawn) | -10.44
COC(=O)N1CCc2ccccc2C1C(=O)NCC(F)(F)F (stereo not drawn) | 5.157
Cc1cc(CN2CCN(c3ccc4nncn4n3)C(C)C2)no1 (stereo not drawn) | 0.8559
COCCNc1ccccc1CNC(=O)NCc1cnc(C)s1 | -0.4507
CN(Cc1cccnc1)[C@@H]1CN(Cc2nccn2C)[C@@H]2CCCO[C@H]12.O=C(O)C(F)(F)F.O=C(O)C(F)(F)F.O=C(O)C(F)(F)F.O=C(O)C(F)(F)F | 107.5
CC(C)c1nc(NC(=O)CCCn2cccc2)n(C)n1 | -8.102
CC(C)c1nnc2n1CCN(C(=O)c1ccc(OCC3CC3)cc1)C2 | 5.374
Cc1cnn(CC2CCCN2Cc2nnc(C3CC3)o2)c1 (stereo not drawn) | 113.6
CCN1CCCC(c2c(-c3ccccc3)ncn2CCc2c[nH]cn2)C1 (stereo not drawn) | -19.27
O=C(O)C1(Oc2ccccc2F)CCN(C/C=C/c2ccco2)CC1 | 10.04
Cc1c(Cl)cccc1NC(=O)CCNc1ccc(C#N)cn1 | 0.2076
N#Cc1ccnc(N2CCC(NCCN3CCOCC3)CC2)c1 | -1.692
CS(=O)(=O)N1CCCC(c2nc(-c3ccccc3)c[nH]2)C1 (stereo not drawn) | -2.942
CN(C)C(=O)N1C[C@@H]2CCCO[C@@H]2[C@H](N(C)Cc2ccco2)C1.O=C(O)C(F)(F)F | -2.152
NC(=O)N1CCCC1COC(=O)c1cc(F)ccc1F (stereo not drawn) | -4.772
O=C1N(Cc2ccc(F)c(F)c2)CCCC12CCN(C1CCCC1)C2 (stereo not drawn) | 7.69
O=C(O)c1ccccc1-c1c(-c2ccccc2)ncn1C[C@H]1CCCN1 | -12.22
CCOC(=O)C1CCN(Cc2csc(C(C)(C)C)n2)CC1 | -1.919

Structure (SMILES) | Percent Effect [%]
CCc1nccn1C1CCCN(C(=O)c2ccc3[nH]c(=O)[nH]c3c2)C1 (stereo not drawn) | 0.4559
COc1ccccc1C(=O)NC(CC(=O)O)c1cccs1 (stereo not drawn) | 13.12
Fc1ccc(CNCCn2cccn2)cc1F | -6.914
CC(=O)c1cc(C(=O)N2CCC3(CC2)Nc2ccccc2NC3=O)cs1 | 16.29
CC(C)c1nnc(N2C[C@@H](CN(C)CCO)[C@@H](CO)C2)s1 | -2.617
Cc1cc(CN(C)C(=O)CN2CC3(CCNCC3)OC2=O)n(C)n1 | -5.459
O=C(O)C(F)(F)F.c1nc2c(c(-c3ccsc3)n1)CCN(Cc1ccoc1)CC2 | -2.066
CC(O)(CCc1ccccc1)CNC(=O)c1ccc(F)cc1 (stereo not drawn) | -3.449
COc1ccccc1C(=O)NC(C)CC(=O)O (stereo not drawn) | 5.398
Cc1ccoc1C(=O)NC(CC(C)C)C(=O)N1CCC(CO)CC1 (stereo not drawn) | -14.58
NC(=O)N1CCCN(CCCSCc2ccccc2)CC1 | -22.93
CCNC(=O)CN(CC)C(=O)c1cccc(Nc2cnn(C)c2)c1 | -0.2175
Cc1nc(C)n(CC2CCCN(c3ncnc4ccsc34)C2)n1 (stereo not drawn) | -4.048
O=C(NC1CCOCC1)c1cccc(C2CCCNC2)c1 (stereo not drawn) | 85.12
O=C1NCCN2CCN(C(=O)Nc3ccc(-c4ccccc4)cc3)CC12 (stereo not drawn) | -8.363
Cc1cc(=O)n(CC(=O)NCCC(C)C)c(-c2cccc(Cl)c2)n1 | -16.01
COc1cc(C)nc(N2CCN(C(=O)c3ccccc3C)CC2)n1 | 2.606
O=C(O)C(F)(F)F.O=C(O)C(F)(F)F.c1cncc(C2COC3(CCN(Cc4cccs4)CC3)C2)c1 (stereo not drawn) | 94.58
CNC(=O)c1nc2c(s1)CCN(C(=O)c1cccc(OC)c1)CC2 | -8.352
CN(C)C(=O)NCc1nnc2n1CCN(Cc1cccs1)C2 | -18.34
CC(C)OC(=O)N1CCCC2(CCC(=O)N(CCc3c[nH]cn3)C2)C1 (stereo not drawn) | 2.776
N#CCCN(CCN1CCOCC1)Cc1ccc(F)c(Br)c1 | 132.9
C[C@@H]1CN(C(=O)c2ccc(=O)[nH]c2)CC[C@@]1(O)C1CCOCC1 | -4.844
CN(C)C1CCCN(C(=O)NCCC(C)(C)C)C1 (stereo not drawn) | -10.25
CCn1cc(C(=O)Nc2ccc(C)cc2C(=O)OC)cn1 | -8.405
CS(=O)(=O)c1cnc(N2CCCC2)nc1C1CCN(C(=O)C2CC2)CC1 | 114.1

Structure (SMILES) | Percent Effect [%]
CC(C)N1[C@H](CN2CCCC2)C[C@@H]2CN(Cc3cnn(C)c3)CC[C@@H]21 | 1.544
CCCNC(=O)N1CCN(Cc2cc(C)no2)CC1 | 1.77
Cc1nccn1-c1ccc(N2CCC(N[C@H](C)C(C)C)CC2)cc1 | 17.33
CN1CC(C(=O)NCCc2ccn(-c3ccc(F)cc3)n2)CC1=O (stereo not drawn) | -45.08
Cc1cnn(CC2CN(CC(=O)N(C)c3nccs3)CCO2)c1 (stereo not drawn) | 4.22
CN(CC(=O)N1CCc2[nH]c3ccccc3c2C1)CC1OCCO1 | 105.4
CC(c1ccccn1)N(C)Cc1ccc(-n2ccnc2)cc1 (stereo not drawn) | 100.9
CNC(=O)[C@@]12CCO[C@@H]1CCN(Cc1cccc(C)c1)C2.O=C(O)C(F)(F)F | 5.352
Cc1nnc2n1CCN(c1nc3ccccc3o1)C2 | 7.974
CC(C)c1nc(CN2CCCCC2Cn2cncn2)cs1 (stereo not drawn) | 82.22
O=C(CNC(=O)C1CC1)NCCOc1cccc(Cl)c1Cl | 3.053
Cc1ccc(CN2CC(C(=O)NC(C)C)C3(CCOCC3)C2)s1.O=C(O)C(F)(F)F (stereo not drawn) | 1.411
Cc1ccoc1C(=O)N1CCCC2(CCCN2S(C)(=O)=O)C1 (stereo not drawn) | -9.811
Cc1cc(=O)n(CC(=O)Nc2ccc(Cl)cc2)nc1C | -24.72
CC(=O)NCC(=O)N1CCC2(CC1)NC(=O)CC2c1cccnc1.O=C(O)C(F)(F)F (stereo not drawn) | 7.13
CNc1cncc(C2CCCN(S(C)(=O)=O)C2)n1 (stereo not drawn) | -7.969
O=C(NC[C@H]1OC[C@@H](NC2COC2)[C@@H]1O)c1cccs1 | 4.392
CCc1csc(NC(=O)NCc2ccccn2)n1 | -8.56
Cc1ccccc1-n1cc(-c2ccnc(N3CCCC(O)C3)n2)cn1 (stereo not drawn) | 107.7
COc1nc2c(cc1C(=O)NCCc1nc3ccccc3s1)CCC2 | -9.25
Cc1cc2nc(CO[C@H]3CN(C4CCCCC4)C[C@H]3F)[nH]c2cc1C | 9.281
COc1c(C)cnc(CN2CCCCC2CCN2CCOCC2)c1C (stereo not drawn) | 0.5923
Cc1cc(C(=O)NCc2ccc(N3CCCC(C(N)=O)C3)cc2)no1 (stereo not drawn) | -5.438
Cc1ccc(N2CC3(COCCN(Cc4ccncc4)C3)OCC2=O)s1.O=C(O)C(F)(F)F.O=C(O)C(F)(F)F (stereo not drawn) | 7.716
COCCNC(=O)Nc1ccc(-n2cncn2)c(F)c1 | -15.63
Cc1noc(C)c1CN1CCOC2(CCCN(c3ncccn3)C2)C1.O=C(O)C(F)(F)F (stereo not drawn) | 2.072

Structure (SMILES) | Percent Effect [%]
COCC1c2c(cnn2C)CCN1C(=O)c1ccc2c(c1)OCO2 (stereo not drawn) | 20.59
Cc1ccc(C)c(S(=O)(=O)NC(=O)COc2cccc(C#N)c2)c1 | 12.25
OC1(CNc2ccc(Br)cn2)CCOCC1 | 9.923
CCN1CCN(C2CCN(Cc3nnc(C(C)C)o3)CC2)C1=O | 147.9
Cc1ccc(-n2ccnc2)c(C(=O)NCCOCC(F)(F)F)c1 | 1.401
CCCNCc1cc2c(C)cc(C)cc2n2c(=O)n(C)nc12 | -10.06
CC(C)Nc1nc2c(s1)C(=O)CN(C)C2 | 130.6
Cc1nc(C)c(C(=O)NCc2nc3cccc(C)c3n2C)o1 | 31.6
CS(=O)(=O)NC1CCCN(C(=O)NCc2ccccc2Cl)C1 (stereo not drawn) | 118.4
COc1cc(C(=O)N2CCCS2(=O)=O)cc(Cl)c1OC | 11.62
O=C(C1CCCC1)N1CC2(CCN(C3COC3)C2)Cc2ccccc21 (stereo not drawn) | 95.07
O=S1(=O)C[C@@H]2[C@H](C1)N(Cc1ccc3ccccc3c1)CCN2CC1CC1 | -3.143
Cc1cc(=O)n2ncnc2n1CC(O)COCc1ccccc1Cl (stereo not drawn) | -44.43
COc1cc(CO)c(OC)c2c1OCO2 | 0.3319
COCCN(C)C[C@@H]1CN(C(=O)c2ccc(C)c(Cl)c2)C[C@@H]1CO | 113.4
Cc1ccc(C)c(C(C(=O)O)N2CCCN(Cc3ccccn3)CC2)c1 (stereo not drawn) | 19.25
Cc1noc([C@@H]2C[C@H](NS(=O)(=O)Cc3ccccc3)CN2C)n1 | -2.99
COCC1c2c(cnn2C)CCN1C(=O)c1cccn1C.O=C(O)C(F)(F)F (stereo not drawn) | 106
Cc1nn(C)cc1-c1ccnc(N(C)Cc2ccoc2)n1 | -63.97
Cc1cc(C(=O)N2C[C@H](C(C)C)[C@@H](N(C)C)C2)cs1 | 81.51
Cc1cnc(CNc2ccc(C(=O)NCc3ccco3)cc2C)o1 | -1.967
CC(C)[C@]1(O)CN(C(=O)CNC(N)=O)C[C@H]1C | 90.92
Cc1cc(NC(=O)NCC(c2ccsc2)N(C)C)n(C)n1 (stereo not drawn) | -2.678
CN1CC=C(CCN(C)C(=O)CCc2ccccc2)CC1 | 90.24
COc1ccc(-n2nnc(C(N)=O)n2)cc1 | 106.9
